SARS PLP yeast: qHTS of Yeast-based Assay for SARS-CoV PLP. Potency, µM (highest dose often 32.9 µM), for the others: at the top dose activity, positive = growth rescue, actives largely listed as activators. hit rate 0.19% among 330,000. S. cerevisiae expressing SARS-CoV PLpro, growth rescue; calls by dose curve; note: 0% is about no effect; nearly all actives have a fitted effect of over 55% in size
Pf growth 48h: Primary qHTS for delayed death inhibitors of the malarial parasite plastid, 48 hour incubation | P. falciparum luciferase growth in erythrocytes, 48 h | Potency, µM (top dose mostly 28.7 µM), for the others: top-dose activity change, negative = inhibition, actives largely listed as inhibitors | hit rate 5.9% among 310,000; note: % is set by controls: 0 for no effect and ±100 for the full control effect
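In quantitative HTS format, infected erythrocytes bearing luciferase-reporter parasites were treated for a single generation at 37 C. Luminescence after adding detection reagent served as the growth measure.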
Sm TGR inh: qHTS Assay for the Inhibitors of Schistosoma Mansoni Peroxiredoxins; AID 485364, 2010; hit rate 3% among 360,000; Potency, µM (highest dose often 114 µM), for the others: at the highest dose activity change, negative = inhibition, actives largely listed as inhibitors; purified TGR, DTNB reduction, TNB absorbance 405 nm; Schistosoma mansoni thioredoxin glutathione reductase (TGR), Q962Y6; note: % is set by controls: 0 for no effect and ±100 for the full control effect; nearly all actives have a fitted effect of over 60% in size
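TGR 20 nM + NADPH 100 uM (dispensed conc.), cpd preinc 15 min RT; start with NADPH (500 uM addition) then DTNB (15 mM addition). Kinetic TNB absorbance, 405 nm filter. Four-parameter Hill fit across titration.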
Pf growth 96h: Primary qHTS for delayed death inhibitors of the malarial parasite plastid, 96 hour incubation; P. falciparum luciferase reporter growth, 96 h; Potency, µM (top dose mostly 28.7 µM), for the others: at the top dose activity change, negative = inhibition, hits mostly inhibitors; hit rate 6.9% among 320,000; note: % is set by controls: 0 for no effect and ±100 for the full control effect
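Compounds incubated with erythrocytes infected by luciferase-expressing P. falciparum (2% hematocrit, 0.05% parasitemia final) for 96 hours, 37 C in 5% CO2. Growth inhibition scored as decreased luciferase luminescence.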
An asterisk follows results filed as active; i = inactive; ? = inconclusive; / = not tested or not shown; [ ] = remark or other dose. In the library only some 12% were active in any assay of this set; here they are far more common. Unless noted, calls come from the whole dose curve; as a rule, active = well fitted curve in the direction sought with a large enough effect; inconclusive = small, poorly fitted or top-dose-only effect, or another doubt; inactive = no such curve, though single readings can be large; an effect the other way counts as inactive or inconclusive. Potency is the fitted concentration of half-maximal effect.

SMILES	SARS PLP yeast	Pf growth 48h	Sm TGR inh	Pf growth 96h
Cc1cc(=O)n2nc(N3CCC(C(=O)NCc4ccccc4)CC3)sc2n1	4%	-13%	?	-13%
O=C(NC1CCCCCCC1)c1ccc2c(c1)N(Cc1ccc(F)cc1)C(=O)CS2=O (stereo not drawn)	12%	12µM*	2%	?
COc1ccc2c(c1OC)C(=O)N1N=C(c3ccc(Br)cc3)CC21 (stereo not drawn)	-60%	?	1%	-98%
O=C(COc1ccccc1)NCC(=O)N1CCCCCC1	2%	4%	-2%	-8%
CC(/C=N/Nc1ccc2nncn2n1)=C\c1ccccc1	-8%	?	45µM*	-11%
CNC(=S)N(CCc1ccc(OC)c(OC)c1)C1CC(=O)N(c2ccccc2)C1=O (stereo not drawn)	1%	?	-17%	-2%
CC(=O)n1cc([C@@H]2C=C(C(=O)NCc3ccccc3)O[C@H](OCc3ccc(CO)cc3)C2)c2ccccc21	12%	12µM*	50µM*	5.2µM*
Cn1cc(CCNC(=O)c2ccc3nc(Cc4ccccc4F)oc3c2)cn1	-3%	64%	5%	1.9µM*
CCCC1(CCC)NC(=O)N(CC(=O)Nc2ccc(Cl)c(S(=O)(=O)N3CCOCC3)c2)C1=O	-12%	/	/	/
CCCCNC(=O)C(C1CCCCC1)N(CCN(C)C)C(=O)CCCN1C(=O)NC(c2ccc(-c3ccccc3)cc2)C(C(=O)OCc2ccccc2)=C1C (stereo not drawn)	-21%	/	/	/
CCCC(C(=O)NCc1ccco1)N(C(=O)CNS(=O)(=O)c1ccc(Cl)cc1)C1CCCC1 (stereo not drawn)	0%	12µM*	-18%	14%
CCN1C(=O)[C@H]2[C@@H](c3ccc(C)cc3)N3C(=O)N(c4ccc(C(F)(F)F)cc4)C(=O)[C@@]3(Cc3ccccc3)[C@H]2C1=O	-2%	?	6%	9%
CCN(CC)/C(Sc1ccccc1)=C(\C(Cl)=C(Cl)Cl)[N+](=O)[O-]	-2%	-7%	22µM*	-19%
Cn1ccnc1C1CCCCN1Cc1nc(-c2ccc(Cl)cc2)no1 (stereo not drawn)	1%	12µM*	-8%[57.1 µM]	?
Cc1cccc(OCC(=O)NCC(=O)N/N=C/c2ccccc2)c1	1%	24%	-2%	27%
O=C1c2ccccc2C(=O)N1OS(=O)(=O)c1ccc(F)cc1	-19%	18%	0.71µM*	24%
COCCCNC(=O)CCc1c(C)nc2c(-c3ccc(F)cc3)c(C)nn2c1C	-2%	?	-2%	?
O=C(Cn1ncc2c(=O)oc3ccccc3c21)NC1CC1	-5%	10%	-117%	?
CN(C)CCCN(C(=O)c1ccc(S(=O)(=O)N2CCCCC2)cc1)c1nc2cc3c(cc2s1)OCO3	1%	12µM*	-11%	-6%
COC(=O)c1ccc(Cl)cc1NC(=O)Nc1nnc(N(C)Cc2ccccc2)s1	/	/	20%	/
CC(C)C[C@H](NC(=O)c1[nH]cnc1C(=O)N[C@@H](C)C(=O)OC(C)(C)C)C(=O)OC(C)(C)C	-2%	7.4µM*	-19%	9.3µM*
O=C(CC(c1ccco1)C1CCCCC1=O)c1ccco1 (stereo not drawn)	13%	-22%	50µM*	?
C#CCNC(=O)C1=C[C@H](C2CCCCC2)[C@@H](CCCO)[C@H](OCC)O1	0%	?	18µM*	?
CCOC(=O)C1=C(C)N=c2s/c(=C\c3cc(OC)c(OC)c(OC)c3)c(=O)n2C1/C=C/c1ccccc1 (stereo not drawn)	-19%	15µM*	-2%	2.1µM*
CCOc1ccc(NC(=O)CC2C(=O)OCCN2CC)cc1 (stereo not drawn)	/	/	11µM*	/
SMILES	SARS PLP yeast	Pf growth 48h	Sm TGR inh	Pf growth 96h
Cc1cc(N2CCN(C)CC2)nc2ccc(NC(=O)CCC(=O)N3CCN(c4ccc([N+](=O)[O-])cc4)CC3)cc12	-2%	5.2µM*	-8%	-21%
CCc1ccccc1NC(=O)C1COc2ccccc2O1 (stereo not drawn)	3%	?	?	2.9µM*
N#Cc1ccccc1OCC(=O)N1CCN(c2ccccc2F)CC1	/	/	8%	/
COc1ccc(OC)c(-n2c(SCC(=O)Nc3cc(C)on3)nnc2-c2c[nH]c3ccccc23)c1	7%	/	0%	4.7µM*
Cc1cc(=O)n2[nH]c(SCc3ccccc3Cl)nc2n1	-2%	32%	71%	28%
CN(C)c1ccc(S(=O)(=O)N2CCCCC2)cc1NC(=O)C1=NN(c2ccccc2)C(=O)CC1	?	-19%	3%	5.9µM*
O=C1OCC2=C1C(c1cccc(Cl)c1)CC(=O)N2c1ccc(C(F)(F)F)cc1 (stereo not drawn)	/	/	-1%	/
CN(CCc1ccccn1)C(=O)CCC1CCCN(C(=O)c2c3c(nn2C)CCCC3)C1 (stereo not drawn)	-1%	-11%	0%	8.3µM*
CN(C)c1ccc(-c2nc(-c3ccco3)no2)cc1[N+](=O)[O-]	/	/	-16%	/
N#CC1=C(N)C2=CCCC[C@H]2[C@H](c2ccccc2)C1(C#N)C#N	-7%	-18%	45µM*	0%
Cc1ccc(CNS(=O)(=O)c2c(C(=O)N3CCCCC3)c(C)n(C)c2C)o1	-5%	9%	35µM*	?

Bioassay records from PubChem BioAssay.
